Bioassay records as filed in PubChem BioAssay.
GLS inh – qHTS for Inhibitors of Glutaminase (GLS); hit rate 0.21% among 410,000; GLS enzymatic activity, qHTS titration; Potency, µM (doses to about 45.5 µM), actives largely listed as inhibitors; Glutaminase kidney isoform, mitochondrial (Homo sapiens), O94925; AID 624170, 2012
Target sequence (O94925 whole entry, looked up, canonical isoform): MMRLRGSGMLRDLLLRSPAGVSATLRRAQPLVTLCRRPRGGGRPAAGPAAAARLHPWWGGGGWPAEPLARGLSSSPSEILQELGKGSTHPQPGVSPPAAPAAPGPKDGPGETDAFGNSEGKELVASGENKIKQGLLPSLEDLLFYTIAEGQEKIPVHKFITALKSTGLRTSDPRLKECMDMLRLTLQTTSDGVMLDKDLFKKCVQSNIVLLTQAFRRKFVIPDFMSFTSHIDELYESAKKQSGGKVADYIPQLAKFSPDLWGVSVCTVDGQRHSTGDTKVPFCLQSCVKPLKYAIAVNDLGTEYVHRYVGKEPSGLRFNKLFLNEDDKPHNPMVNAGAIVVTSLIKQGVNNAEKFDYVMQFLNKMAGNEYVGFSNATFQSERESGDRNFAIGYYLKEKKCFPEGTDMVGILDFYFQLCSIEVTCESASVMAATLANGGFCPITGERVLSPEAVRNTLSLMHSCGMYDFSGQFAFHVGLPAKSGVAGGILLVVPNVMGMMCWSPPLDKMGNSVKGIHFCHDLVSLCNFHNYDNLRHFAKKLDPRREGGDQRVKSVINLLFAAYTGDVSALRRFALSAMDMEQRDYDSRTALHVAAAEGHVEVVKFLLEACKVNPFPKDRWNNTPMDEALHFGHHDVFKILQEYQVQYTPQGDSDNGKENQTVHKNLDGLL
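Human kidney-isoform GLS in 45 mM KH2PO4 pH 8.2, 0.02% Tween-20, with compound, started with 1mM L-Glutamine (added stock). Glutamate oxidase/HRP/Amplex red coupled fluorescence read at start and after 30 min at RT.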
VDR inhibitor – Inhibitors of the vitamin D receptor (VDR): qHTS | VDR-SRC2-3 peptide fluorescence polarization, 2 h | AID 504847, 2011 | Potency, µM, most hits filed as inhibitors | hit rate 0.93% among 400,000 | Vitamin D3 receptor (Homo sapiens), P11473
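Fluorescence polarization assay of small-molecule disruption of VDR binding to coregulator peptide SRC2-3. Compounds and controls pin-transferred, then read after 2 h incubation at ambient room temperature.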
Mito fusion yeast – qHTS Assay for Small Molecule Inhibitors of Mitochondrial Division or Activators of Mitochondrial Fusion; S. cerevisiae fusion-defective mutant growth rescue, CellTiterGlo 48 h; Potency, µM (highest dose often 46.1 µM), actives largely listed as activators; hit rate 0.23% among 320,000; note: nearly all actives have a fitted effect of over 45% in size
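Yeast fusion mutant, YPEG (non-fermentable carbon), compound, 48 h at 37C non-permissive; CellTiterGlo added, 10 min RT, luminescence read. Rescued growth = division inhibition.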
PKM2 activator – qHTS Assay for Activators of Human Muscle isoform 2 Pyruvate Kinase. Potency, µM (highest dose often 57.5 µM), usual class: activators. Pyruvate kinase PKM (Homo sapiens), P14618. hit rate 0.34% among 260,000. purified PKM2, Kinase-Glo ATP luminescence, activation; response scale: 0% is enzyme alone, no compound; note: nearly all actives have a fitted effect of over 55% in size
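Kinase-Glo luminescence reports ATP generated from ADP (0.1 mM) and PEP (0.5 mM) by purified hPK-M2 after 1 h at room temperature, pH 7.2 imidazole buffer; intermediate enzyme activity allows detecting inhibitors and activators.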
PLK1 PBD inh – qHTS for Inhibitors of PLK1-PDB (polo-like kinase 1 - polo-box domain): Primary Screen; Serine/threonine-protein kinase PLK1 (Homo sapiens), P53350; Plk1 PBD binding of FITC phosphopeptide, fluorescence polarization; Potency, µM, actives largely listed as inhibitors; hit rate 2.8% among 360,000; note: series mostly up to about 57 µM; nearly all actives have a fitted effect of over 65% in size
KAT2A inh – qHTS Assay for Inhibitors of GCN5L2 | GCN5L2 HAT assay, ThioGlo1 CoA-SH fluorescence | Potency, µM (titrated, usually from 58.9 µM), most hits filed as inhibitors | AID 504327, 2011 | hit rate 0.21% among 390,000 | Histone acetyltransferase KAT2A (Homo sapiens), Q92830
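ThioGlo1-coupled HAT assay: 20nM GCN5L2, 70uM acetyl-CoA, 75uM H3(1-25) peptide, pH 7.5. Fluorescence read at 340/540nm at start and after 20 min at room temperature.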
Numbers stand for hits; . = inactive; ? = inconclusive; / = not tested or not shown; [ ] = dose if it differs, or a comment. Most compounds without a hit are left out; they make up all but 3.4% or so of the library. Calls come from the whole dose curve; as a rule, active = well fitted curve in the direction sought with a large enough effect; inconclusive = small, poorly fitted or top-dose-only effect, or another doubt; inactive = no such curve, though single readings can be large; an effect the other way counts as inactive or inconclusive.

SMILES | GLS inh | VDR inhibitor | Mito fusion yeast | PKM2 activator | PLK1 PBD inh | KAT2A inh
S=C1Nc2ccccc2Sc2ccccc21 | . | . | . | . | 27µM | .
CCC(C(=O)O)C1CCC(C)C(C(C)C(O)C(C)C(=O)C(CC)C2OC3(C=CC(O)[C@@]4(CC[C@](C)(C5CC[C@@](O)(CC)C(C)O5)O4)O3)C(C)CC2C)O1 (some centres undefined) | ? | . | / | / | / | .
Cn1cc(C(=O)Cc2ccccc2)c2ccccc21 | . | ? | . | . | 27µM | .
Cc1ccc(C)c(CN2C(=O)c3ccccc3S(=O)(=O)c3ccc(C(=O)N4CCCCCC4)cc32)c1 | . | ? | / | / | / | .
CC(=O)c1ccc2c(c1)C1C(Cl)C(Sc3ccccc3[N+](=O)[O-])CC1C(c1ccccc1[N+](=O)[O-])N2 (centres undefined) | . | . | . | . | . | .
OC[C@H]1OC(O)C[C@@H](O)[C@@H]1O (some centres undefined) | . | . | . | / | . | .
CCOC(=O)[C@]12Cc3cc(OC)ccc3[C@H]1N(CC(=O)OC)C(=O)c1ccccc12 | . | / | / | / | . | /
C=C1C(=O)OC2CC(C)C3C=CC(=O)C3(C)C(O)C12 (centres undefined) | . | ? | / | / | . | /
N#CC(C#N)=C(C#N)c1ccc(Nc2ccccc2)cc1 | . | 50µM | . | . | . | .
CCN1C(=O)/C(=C\c2ccc([N+](=O)[O-])s2)C(=O)NC1=S | / | / | . | . | / | 8.9µM
O=C(Nc1ccc(Cl)c(Cl)c1)c1ccco1 | . | . | . | .[11.5 µM] | . | .
COc1cc(C=C2C(=O)NC(=O)NC2=O)ccc1OS(=O)(=O)c1ccccc1[N+](=O)[O-] | . | 45µM | . | / | 2.7µM | .
CCOC(=O)c1c(-n2c(C)cc(/C=C3\C(=O)NC(=O)N(C)C3=O)c2C)sc2c1CCCC2 | . | ? | . | 16µM | 2.7µM | .
c1ccc(N2CCC3(CCNCC3)CC2)nc1 | / | ? | / | / | / | .
CC1OC(=O)C(C(C)C)NC(=O)C(C(C)C)OC(=O)C(C(C)C)NC(=O)C(C)OC(=O)C(C(C)C)NC(=O)C(C(C)C)OC(=O)C(C(C)C)NC(=O)C(C)OC(=O)C(C(C)C)NC(=O)C(C(C)C)OC(=O)C(C(C)C)NC1=O (centres undefined) | / | . | / | / | / | .
O=C(Cn1c(=O)oc2ccccc21)N1CCCC1 | . | . | ? | / | . | .
CC(OC(=O)COc1ccc(Nc2ccccc2)cc1)C(=O)N(C)c1ccccc1 (centres undefined) | ? | . | . | / | . | .
CCn1cc(C(=O)NCc2ccccc2)c2ccccc21 | . | . | . | . | . | .
CCN(CC)C(=O)Cn1cc(/C=C2\C(=O)NC(=O)N(c3ccccc3F)C2=O)c2ccccc21 | . | 79µM | . | / | 4.7µM | .
CCOc1ccc(C=C2C(=O)NC(=S)NC2=O)cc1OCC | . | 28µM | / | / | 8.4µM | /
COc1cccc(-c2nc3c(C#N)c[nH]n3c2NC2CCCCC2)c1OC | ? | . | / | / | / | .
COc1ccc(CN2C(=O)CC(=O)NC2=O)cc1 | . | . | . | . | . | .
O=C(O)Cn1cc(/C=C2\C(=O)NC(=O)N(c3ccc(Cl)cc3)C2=O)c2ccccc21 | . | ? | . | / | 15µM | .
C[C@]12CC[C@@H]3c4ccc(OC(=O)N(CCCl)CCCl)cc4CC[C@H]3[C@@H]1CC[C@@H]2O | ? | 50µM | / | / | / | 13µM
Cc1cc(C)cc(N2C(=O)NC(=O)/C(=C/c3cccn3-c3ccc(Cl)cc3)C2=O)c1 | . | . | . | . | ? | .
SMILES | GLS inh | VDR inhibitor | Mito fusion yeast | PKM2 activator | PLK1 PBD inh | KAT2A inh
O=C(O)CC1OCC=C2CN3CCC45C6=CC(=O)C(=O)C([N+](=O)[O-])=C6NC4C1C2CC35 (centres undefined) | . | 79µM | . | . | ? | .
NC(N)=Nc1ccc2[nH]c3c(c2c1)C[C@]1(O)[C@@H]2Cc4ccc(O)c5c4[C@]1(CCN2CC1CC1)[C@@H]3O5 | / | . | / | / | / | .
Clc1ccc(C(c2ccc(Cl)cc2)n2cc[n+](CC(OCc3ccc(Cl)cc3Cl)c3ccc(Cl)cc3Cl)c2)cc1 (centres undefined) | 14µM | . | . | / | . | .
Nc1ncnc2c1ncn2[C@@H]1O[C@H](COP(=O)(O)CP(=O)(O)OP(=O)(O)O)[C@@H](O)[C@H]1O | / | . | ? | / | / | .
CCOC(=O)[C@]12Cc3cc(C)ccc3[C@H]1N(CCC(=O)OC)C(=O)c1ccccc12 | . | / | / | / | 8.4µM | /
COc1cc2oc(=O)c(CC(=O)N3C[C@H]4C[C@@H](C3)c3cccc(=O)n3C4)c(C)c2cc1Cl | . | . | / | / | . | /
CCCCN1C(=O)NC(=O)/C(=C/c2cnc(SC)nc2)C1=O | . | 25µM | . | . | 8.4µM | .
CC(C)CCNC(=O)c1c(N)n(Cc2ccc3c(c2)OCO3)c2nc3ccccc3nc12 | . | 89µM | . | . | . | .
C=CCN1CCc2cccc3c2C1Cc1ccc(O)c(O)c1-3 (centres undefined) | / | ? | / | / | / | .
COc1ccc(CN2C(=O)NC(=O)/C(=C/c3ccc([N+](=O)[O-])o3)C2=O)cc1 | / | / | . | . | / | 22µM
O=S(=O)(Nc1c(O)ccc2ccccc12)c1ccc(F)cc1 | . | . | / | / | 11µM | /
COCCN1C(=O)NC(=O)/C(=C\c2ccc(Br)cc2)C1=O | . | ? | . | . | 5.3µM | .
CC(C)C(O)(C(=O)OC[C@@H]1CC[N+]2([O-])CCCC12)C(C)O (some centres undefined) | / | . | / | / | / | /
CC(C)C(OC(=O)c1ccco1)C(=O)NCc1ccco1 (centres undefined) | . | . | . | . | 27µM | /
c1ccc(Nc2ccc(Nc3ccccc3)cc2)cc1 | . | . | ? | / | . | .
CCCCNC(=O)c1c(N)n(CCCOC)c2nc3ccccc3nc12 | . | 50µM | ? | . | . | .
CCOC(=O)c1ccc(N=Cc2c(O)n(-c3ccc(OC)cc3)c(=S)[nH]c2=O)cc1 | . | . | . | . | . | .
O=C1NC(=O)N(c2ccc(Cl)cc2)C(=O)/C1=C\c1ccc(Sc2nc3ccccc3[nH]2)o1 | . | . | . | . | 3.8µM | ?
CC[C@]12C=CCN3CC[C@@]4(c5ccc(OC)cc5N(C)[C@H]4[C@@](O)(C(=O)OC)[C@@H]1OC(C)=O)C32 (some centres undefined) | / | . | / | / | / | .
C(=C\c1ccccc1)/CN1CCN(CCOC(c2ccccc2)c2ccccc2)CC1 | / | . | / | / | / | .
C[C@@H]1C[C@H](C)C[C@H](C)[C@@H](O)CC(=O)O[C@H]([C@H]2CCC[C@H]2C(=O)O)C/C=C/C=C(/C#N)[C@H](O)[C@@H](C)C1 | / | ? | / | / | / | .
COc1ccc(CN2C(=O)NC(=O)/C(=C\c3cccc(OC)c3OC)C2=O)cc1 | . | ? | . | . | 30µM | .
CCCCCn1c(=O)c(C(=O)Nc2cnccn2)c(O)c2ccccc21 | . | . | . | . | 21µM | .
Cc1cccc(N2C(=O)NC(=O)/C(=C/c3ccc([N+](=O)[O-])o3)C2=O)c1 | 7.1µM | ? | . | . | 11µM | 25µM
CCOC(=O)C1(CCc2ccccc2)CCN(Cc2cccc3c2OCO3)CC1 | . | . | . | 32µM | . | .
C=CCC1(C(C)CCC)C(=O)NC(=O)NC1=O (centres undefined) | . | / | / | / | / | /
